Source: PubChem BioAssay
Compounds with a hit are over-represented: about 12% of the library has one in this group of screens.
AmpC no deterg: inhibitors of E. coli AmpC beta-lactamase without detergent; Potency, µM (top dose mostly 57.1 µM), without a hit: at the top dose activity change, negative = inhibition, actives largely listed as inhibitors; AmpC nitrocefin hydrolysis, absorbance 480 nm, 0.0001% Triton; AID 485341; 330,000 compounds, 0.52% hits;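 note: plate controls were no compound for no effect and no enzyme for full effect; nearly all actives have a fitted effect of over 20% in size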
Target sequence (P00811 whole entry, looked up): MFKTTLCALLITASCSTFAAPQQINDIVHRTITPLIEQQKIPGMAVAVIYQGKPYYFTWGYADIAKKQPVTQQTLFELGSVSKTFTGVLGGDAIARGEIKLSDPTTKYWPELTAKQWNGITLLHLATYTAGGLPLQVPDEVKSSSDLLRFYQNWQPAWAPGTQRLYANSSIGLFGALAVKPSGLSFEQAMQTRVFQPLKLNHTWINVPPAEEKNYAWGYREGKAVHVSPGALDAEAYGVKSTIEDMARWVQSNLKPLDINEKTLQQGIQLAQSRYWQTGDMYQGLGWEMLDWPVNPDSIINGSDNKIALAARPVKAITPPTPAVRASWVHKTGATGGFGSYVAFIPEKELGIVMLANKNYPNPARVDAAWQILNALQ
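20 mM phosphate pH 7.0 + 0.01% (detergent screen) or 0.0001% Triton X-100; 5.3 nM AmpC reagent; cpd preinc 15 min RT; nitrocefin (800 uM stock) to start; A480 q20 s × 4 min; Activity was normalised to no-enzyme and no-compound control wells.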
Pf growth 96h: P. falciparum growth inhibition at 96 hours | 320,000 compounds, 6.9% hits | Potency, µM (top dose mostly 28.7 µM), inactives show at the top dose activity change, negative = inhibition, usual class: inhibitors | P. falciparum luciferase reporter growth, 96 h; note: % is set by controls: 0 for no effect and ±100 for the full control effect
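P. falciparum expressing integrated firefly luciferase, in erythrocytes at 2% hematocrit, 0.05% parasitemia, incubated with compounds 96 h at 37 C, 5% CO2. Growth inhibition read as loss of luminescence; two-generation exposure targets delayed-death apicoplast inhibitors.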
SARS PLpro yeast: blocks SARS-CoV papain-like protease in a yeast assay. S. cerevisiae expressing SARS-CoV PLpro, growth rescue. Potency, µM (highest dose often 32.9 µM), for inactives: at the top dose activity, positive = growth rescue, hits mostly activators. 330,000 compounds, 0.19% hits. AID 485353; calls by dose curve; note: 0% is about no effect; nearly all actives have a fitted effect of over 55% in size
Sm TGR inh: inhibitors of Schistosoma mansoni thioredoxin glutathione reductase. purified TGR, DTNB reduction, TNB absorbance 405 nm. 360,000 compounds, 3% hits. AID 485364. Potency, µM (highest dose often 114 µM), for inactives: at the top dose activity change, negative = inhibition, usual class: inhibitors; note: % is set by controls: 0 for no effect and ±100 for the full control effect; nearly all actives have a fitted effect of over 60% in size
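First, TGR (20 nM dispensed) and NADPH were mixed with compound. Second, a 15 min room-temperature incubation followed. Third, further NADPH and then DTNB were added to start the reaction. Finally, TNB absorbance was monitored kinetically.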
AmpC detergent: inhibitors of E. coli AmpC beta-lactamase with detergent. P00811. AmpC hydrolysis of nitrocefin, absorbance 480 nm, 0.01% Triton. Potency, µM (top dose mostly 114 µM), for the others: at the top dose activity change, negative = inhibition, hits mostly inhibitors. 370,000 compounds, 0.041% hits. AID 485294;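 note: 0% = no-compound wells and -100% = no-enzyme wells; nearly all actives have a fitted effect of over 25% in size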
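20 mM phosphate pH 7.0 + 0.01% (detergent screen) or 0.0001% Triton X-100; 5.3 nM AmpC reagent; cpd preinc 15 min RT; nitrocefin (800 uM stock) to start; A480 q20 s × 4 min; Activity was normalised to no-enzyme and no-compound control wells.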
Pf growth 48h: P. falciparum growth inhibition at 48 hours (one generation). P. falciparum luciferase growth in erythrocytes, 48 h. AID 504832. Potency, µM (highest dose often 28.7 µM), inactives show at the highest dose activity change, negative = inhibition, hits mostly inhibitors. 310,000 compounds, 5.9% hits; note: % is set by controls: 0 for no effect and ±100 for the full control effect
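Here the parasites carry a stable luciferase gene and grow inside erythrocytes in Albumax-based RPMI medium with compound for one erythrocytic cycle. Activity is scored as loss of luminescent signal.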
Starred values were filed as active, the others as inactive; ? = inconclusive; · = not tested or not shown; ! = a repeat was not active; [ ] = dose if it differs, or a comment. Unless noted, calls come from the whole dose curve; as a rule, active = well fitted curve in the direction sought with a large enough effect; inconclusive = small, poorly fitted or top-dose-only effect, or another doubt; inactive = no such curve, though single readings can be large; an effect the other way counts as inactive or inconclusive. Potency is the fitted concentration of half-maximal effect.

SMILES | AmpC no deterg | Pf growth 96h | SARS PLpro yeast | Sm TGR inh | AmpC detergent | Pf growth 48h
CCCCP(=O)(CCCC)Cc1ccccc1O | -11% | ? | 3% | 14% | -17% | 15µM*
O=C(Cc1ccc(S(=O)(=O)N2CCOCC2)s1)Nc1ccccc1Br | -17% | 3.7µM* | 0% | -15% | -3% | 2.3µM*
CCOc1ccc(/C=N/NC(=O)Cc2csc(Nc3cccc(C(F)(F)F)c3)n2)c(OCC)c1 | -37% | 38% | -1% | 13% | 9% | 57%
CCN(C(=O)c1ccc(N2CC3CC(C2)c2cccc(=O)n2C3)c(NC(=O)c2ccncc2)c1)c1cccc(C)c1 (centres undefined) | 138% | 0% | 3% | -16% | -1% | ?
CC1CCCCN1CCNC(=O)C1CCN(S(=O)(=O)c2cccc3cccnc23)CC1 (centres undefined) | 65% | 4.7µM* | 9% | -23% | ? | ?
Cc1ccsc1/C=N\NC(=O)c1n[nH]c2c1CCC2 | -5% | 10µM* | -14% | -9% | -7% | 49%
CC1=NCCN1CCNC(=O)Nc1ccc(F)cc1 | -7% | 0.41µM* | 1% | -6% | -3% | 6%
CCc1ccc(O)c(-c2cc(C(=O)Nc3cccnc3)[nH]n2)c1 | -27% | 0.41µM* | -2% | -2% | 7% | ?
O=C(Cn1ncc2c(=O)oc3ccccc3c21)NCCC1=CCCCC1 | -19% | 9.3µM* | -1% | 5% | 1% | -8%
S=c1nc[nH]c2nc[nH]c12 | -13% | ? | -3% | 16µM*! | ? | ?
Cc1ccc(-n2ccnc(SCC(=O)NC3CCCCC3)c2=O)cc1F | -11% | 9% | 1% | -8% | 1% | 4%
CC(C)=NOc1nc(N(C)C)nc(N(C)C)n1 | -7% | 3% | 14% | 0% | 2% | 11%
COc1ccc(CNCCc2ccccc2F)c(OC)c1C | -9% | -6% | 1% | -14% | -10% | 10µM*
COc1cc(S(=O)(=O)NCCc2c(C)[nH]c3ccccc23)c(C)cc1C | · | · | · | 3% | 0% | ·
Cc1cccc(C)c1NC(=O)C1c2cccc[n+]2CC(=O)N1Cc1ccc2c(c1)OCO2 (centres undefined) | -17% | 44% | -2% | -13% | 0% | -6%
COc1ccccc1C(=O)Nc1ncc2c(n1)CC(c1ccco1)CC2=O (centres undefined) | -12% | 13% | 8% | 20µM* | ? | ?
O=C(c1cccn2c(=O)c3cc(Cl)ccc3nc12)N1CCN(Cc2ccc3c(c2)OCO3)CC1 | 53% | -4% | -4% | ? | 2% | ?
c1ccc(CCn2nnnc2C(c2cccs2)N2CCN(Cc3ccc4c(c3)OCO4)CC2)cc1 (centres undefined) | 21% | -5% | 5% | 33% | ? | ?
Cc1ccc(C)c(S(=O)(=O)c2c(N)n(/N=C/c3ccco3)c3nc4ccccc4nc23)c1 | ? | ? | 5% | ? | -9% | 10µM*
COc1ccccc1-n1c(C)c2c(OC)cccc(=O)c2c1C | ? | 154% | 7% | -14% | -8% | 4.1µM*
O=C(/C=C/c1cccc([N+](=O)[O-])c1)NCCN1CCOCC1 | -5% | 73% | 5% | -27% | -4% | 6%
CCCCc1nnc(NC(=O)c2ccc(OCc3c(C)noc3C)cc2)s1 | 0% | ? | 11% | -3% | -4% | ?
Cn1c(=O)c2ncn(CC(=O)N=Nc3c(O)[nH]c4ccccc34)c2n(C)c1=O | -15% | 34%[1.15 µM] | 2% | 2% | ? | 12µM*
CCOC(=O)c1csc(NC(=O)C2=COCCO2)n1 | 0% | 157% | ? | -4% | 2% | 153%
C=CCSc1nc(N)c(C#N)c(-c2ccccc2)c1C#N | -19% | 17% | 2% | -14% | -15% | 8%
SMILES | AmpC no deterg | Pf growth 96h | SARS PLpro yeast | Sm TGR inh | AmpC detergent | Pf growth 48h
Cc1ccc(C(=O)CCNc2ccc(Cl)cc2)o1 | -14% | 10µM* | 7% | -32% | 6% | ·
CCOc1ccc(C(=O)Nc2cc3c(cc2N2CCCC2)n(CC)c(=O)n3CC)cc1OCC | 72% | 12µM* | -1% | ? | -4% | ?
O=C(NC1(C(=O)NC2CCCCC2)CCCCC1)c1ccccn1 | -40% | ? | -2% | 1% | -7% | -8%
CCN(CC)C(=O)c1ccc(NC(=O)c2cn(-c3ccccc3)nc2-c2ccc(OC)cc2)cc1 | 123% | 7.4µM* | -5% | -3% | 6% | ?
Fc1ccc(-c2nnc3ccc(N4CCCC4)nn23)cc1 | -9% | -14% | -1% | -12% | -10% | -3%
COc1ccc(CNS(=O)(=O)c2cc(Br)cc3c2N(C(C)=O)C(C)C3)cc1 (centres undefined) | -21% | 4.1µM* | -2% | -2% | 2% | -8%
O=c1c2ccccc2nc(C[n+]2ccccc2)n1-c1cccc(C(F)(F)F)c1 | -19% | 12µM* | 1% | -16%[57.1 µM] | -2% | -18%
CCC(C)(C)n1nnnc1C(c1ccc(OC)c(OC)c1)N1CCN(c2ccc(F)cc2)CC1 (centres undefined) | 127% | · | -19% | -16% | 2% | 13µM*
Cc1oc(S(=O)(=O)N2CCCCC2)cc1NC(=O)Nc1ccc(F)cc1 | -44% | 5.9µM* | -1% | 10µM* | -3% | ?
COc1cccc(CNc2nc3ccccc3n2CCN2CCCCC2)c1 | 3% | · | -5% | -11% | 2% | ?
O=C(Cn1[nH]c(=O)c2ccccc2c1=O)OCC(=O)c1ccc(Br)cc1 | -10% | 19% | 1% | 1% | -17% | 3%
Cc1cccn2c(=O)c(/C=C(\C#N)C(N)=O)c(N3CCN(Cc4ccc5c(c4)OCO5)CC3)nc12 | 73% | 10µM* | 9% | -1% | ? | 9.3µM*
N#C/C=C(/N)N1CCN(c2ccc(Cl)c(Cl)c2)CC1 | ? | 46% | 1% | 8% | -4% | 7%
O=c1[nH]n(CC2COC3(CCCCC3)O2)c(=O)c2ccccc12 (centres undefined) | -20% | 8.3µM* | -10% | -1% | -18% | 58%
COc1cccc(=O)c2c(C)oc(C)c12 | -17% | 20% | 2% | 3%[11.4 µM] | -9% | ·
O=C(CCCCCN1C(=O)[C@@H]2Cc3ccccc3CN2C1=O)N[C@@H](Cc1ccc(O)cc1)C(=O)O | 53% | 16% | 10% | -14% | ? | -5%
COc1ccc(C(CC(=O)N2CCCC(C)C2)c2c(OC)cc(OC)c3c(-c4ccccc4)cc(=O)oc23)cc1 (centres undefined) | 64% | 12µM* | -3% | ? | -5% | 9.3µM*
Cc1c(NC(=S)NC(=O)c2ccc(-c3ccc(Cl)cc3)o2)cccc1C(=O)O | -33% | 14% | -1% | 13µM* | 13% | 4%
